Most compounds without a hit are left out; they make up all but 17% or so of the library.
TDP1 cell CPT – DT40-hTDP1 cell growth loss with CPT. AID 686979. chicken DT40 Tdp1-/-;hTDP1 cells + 20 nM CPT, ATP luminescence, 48 h. Potency, µM (highest dose often 46.2 µM), for inactives: top-dose activity change, negative = growth inhibition, actives largely listed as inhibitors. 420,000 tested, 12% active; note: % is set by controls: 0 for no effect and ±100 for the full control effect; nearly all actives have a fitted effect of over 55% in size
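Chicken DT40 Tdp1-/- cells complemented with human TDP1, 400 cells/well, exposed to compounds plus 20 nM camptothecin for at least 48 h at 37 C; viability read as ATP content by CellTiter-Glo luminescence.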
S2 tox – cell viability loss in ATXN counter-screen; Potency, µM (highest dose often 56.7 µM), actives largely listed as cytotoxic; S2 cells (HEK-293 line with an ATXN2-luciferase reporter) viability, CellTiter-Fluor protease fluorescence, 24 h; 400,000 tested, 0.49% active; note: nearly all actives have a fitted effect of over 40% in size
ATXN2 expr inh – ATXN2 expression inhibition. HEK-293 ATXN2-luciferase reporter, luminescence, 24 h. Potency, µM (top dose mostly 57 µM), inactives show at the highest dose activity change, negative = inhibition, actives largely listed as inhibitors. 360,000 tested, 0.72% active; note: % is set by controls: 0 for no effect and ±100 for the full control effect; nearly all actives have a fitted effect of over 55% in size
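ATXN2-luciferase reporter cells (luciferase flanked by upstream and downstream ATXN2 gene portions) were treated 24 h at 37 °C with compounds at up to 57 uM. SteadyGlo luminescence gave expression; GF-AFC fluorescence gave viability.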
TDP1 cell noCPT – qHTS for Inhibitors of human tyrosyl-DNA phosphodiesterase 1 (TDP1): qHTS in cells in absence of CPT | DT40 Tdp1-/- hTDP1 cells, no CPT, ATP luminescence, 48 h | Potency, µM (titrated, usually from 46.2 µM), without a hit: at the top dose activity change, negative = growth inhibition, most hits filed as inhibitors | 420,000 tested, 15% active | AID 686978, 2013; note: % is set by controls: 0 for no effect and ±100 for the full control effect; nearly all actives have a fitted effect of over 55% in size
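Compound effects on proliferation are scored in DT40 Tdp1-/-;hTDP1 cells in the absence of CPT. ATP levels (CellTiter-Glo luminescence) are recorded after a ≥48 hr, 37 °C incubation.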
TGFb inhibitor – TGF-b pathway inhibition | HepG2 CAGA-GFP TGF-b/SMAD3 reporter, GFP fluorescence, 18 h; TGF-beta stimulated, 500 pg/mL final | Potency, µM (highest dose often 46.1 µM), for inactives: at the highest dose activity, negative = inhibition, most hits filed as inhibitors | 410,000 tested, 1.2% active | AID 588855; note: % is set by controls: 0 for no effect and ±100 for the full control effect; nearly all actives have a fitted effect of over 65% in size
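HEPG2 CAGA-GFP, 1000 cells/well; 2 h settle, 37 C; cpd via pin tool; TGF-b 500 pg/mL final; 18 h, 37 C; GFP imaging ex488/em500-530; %Activity normalised to -TGF-b and +DMSO controls; CRC fit, curve class.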
HepG2 viability – kills HepG2 cells in TGF-b inhibitor counter-screen; HepG2 CAGA-GFP viability, ATP luminescence, 18 h; Potency, µM (highest dose often 46.1 µM), for inactives: at the top dose activity change, negative = cytotoxicity, hits mostly cytotoxic; 410,000 tested, 0.76% active; AID 588856
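CellTiter-Glo luminescence gave cytotoxicity after 18 hours at 37 degrees C. The cells were HepG2 CAGA-GFP in 1% FBS DMEM, stimulated with 500 pg/mL TGF-beta after compound addition. %Activity was normalised to no-cell wells (complete cell-killing) and DMSO (no toxicity), and curves were fitted and classified.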
* = called active by the depositor; i = inactive; ? = inconclusive; · = no result shown; [ ] = remark or other dose. Calls come from the whole dose curve; as a rule, active = well fitted curve in the direction sought with a large enough effect; inconclusive = small, poorly fitted or top-dose-only effect, or another doubt; inactive = no such curve, though single readings can be large; an effect the other way counts as inactive or inconclusive. Potency is the fitted concentration of half-maximal effect.

SMILES	TDP1 cell CPT	S2 tox	ATXN2 expr inh	TDP1 cell noCPT	TGFb inhibitor	HepG2 viability
Clc1ccc(CNc2cc(-c3ccccc3)nc3nncn23)cc1	16µM*	i	?	13µM*	?	-27%
CCOc1ccc(NS(=O)(=O)c2ccc(C(=O)N(C)CC(=O)Nc3cccc(OC)c3)cc2)cc1	18µM*	i	?	16µM*	?	-20%
Cc1cccc(NC(=O)CSc2nc3ccc(NC(=O)COc4ccc(Cl)cc4)cc3s2)c1	7.3µM*	?	?	6.5µM*	?	-27%
Cc1ccc(S(=O)(=O)N2CCC(C(=O)N3CCc4ccccc43)CC2)cc1	?	i	-5%	?	-11%	6%
O=C(CC(c1ccccc1)c1ccccc1O)NCCc1ccccc1 (stereo not drawn)	-3%	i	-14%	?	4%	-26%
COC(=O)c1ccc2c(c1)N(Cc1ccccc1)C(=O)c1ccccc1S2(=O)=O	16µM*	·	·	?	?	-32%
COc1ccc(Cl)cc1C(=O)NNC(=O)c1csc(N2CCOCC2)n1	-30%	i	-7%	?	-4%	-27%
CCCCCc1ccc(OCCCC[n+]2ccc(C)cc2)c(CCCCC)c1	1µM*	?	-32%[11.3 µM]	0.46µM*	11µM*	-97%
CC1CC(C)CN(CC(=O)N2CCOCC2)C1 (stereo not drawn)	-6%	·	·	4%	-16%	-13%
O=C(Nc1cccc(F)c1)c1cccc2c1C(=O)N(C1CCCCC1)C2	1%	i	4%	-1%	27%	8%
CCn1c(CSCc2ccc(C)cc2)n[nH]c1=S	0%	i	·	?	6%	-8%
COc1ccc(NC(=O)C2(C)CCN2CCOc2ccccc2)cc1OC (stereo not drawn)	?	i	-7%	?	-3%	9%
CC1c2cc3c(cc2CCN1C(=O)c1ccc(Br)cc1)OCCCO3 (stereo not drawn)	16µM*	i	·	7.3µM*	?	-63%
Fc1cccc(CCN2CCNC[C@@H]2Cc2ccccc2)c1	?	i	-10%	?	-3%	3%
CCN(CC)S(=O)(=O)c1cccc(NC(=O)COc2ccc(C#N)cc2OC)c1	?	i	-14%	23µM*	24%	8%
CCOc1ccc(/C=C/C(=O)c2cc(Br)ccc(=O)c2O)cc1	4.6µM*	·	-14%	3.7µM*	7.9µM*	-55%
C=CCCC(=O)Nc1nc(C)c(-c2csc(Nc3cc(OC)ccc3OC)n2)s1	2.6µM*	i	-36%	2.6µM*	?	0%
CCOC(=O)[C@]12CCC=C1N(Cc1ccccc1)C(=O)[C@H](CC(=O)NCc1ccc(OC)c(OC)c1)C2	?	i	7%	?	·	·
CCCCCOc1ccc(C2C(C(=O)c3ccc(C)o3)=C(O)C(=O)N2c2cc(C)on2)cc1 (stereo not drawn)	?	?	0%	?	-3%	3%
CCOC(=O)[C@H]1[C@H]2COc3ccc(Br)cc3[C@@H]2N2C(=O)c3ccc(Cl)cc3NC(=O)[C@@]12C	18µM*	i	1%	18µM*	?	1%
CCOc1ccc(NS(=O)(=O)c2ccc(C(=O)NCc3cccnc3)cc2)cc1	?	i	-3%	?	0%	-6%
CCOC(=O)c1c(C)oc2c1c(C=NCC1CCCO1)c(O)c1ccccc12 (stereo not drawn)	?	i	3%	18µM*	-5%	3%
Cc1ccc(C)c(N2CCN(c3nc4ccc(C(=O)c5ccccc5)cc4n4cnnc34)CC2)c1	?	i	12%	?	15%	8%
O=C(COC(=O)c1ccc(OC(F)F)cc1)NCCC1=CCCCC1	-1%	i	-2%	0%	-10%	-33%
Cc1onc(-c2c(Cl)cccc2Cl)c1-c1nnc(-c2ccc(Cl)cc2)o1	?	?	-4%	16µM*	-1%	10%

Compound activity deposited in PubChem by National Center for Advancing Translational Sciences (NCATS).
